According to PubChem BioAssay AID588413 (Sanford-Burnham Center for Chemical Genomics, 2011):
Screen size: about 340,000 compounds; about 2,500 (0.74%) were called active.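 How the source made its calls: active means inhibition above about 55% (limit read from the data); inactive means the rest.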 The full list was thinned out, with actives kept by preference.

Test: blockers of Gli reporter signaling – luciferase luminescence, Sufu-KO-LIGHT cells, uHTS, primary screen (AID 588413);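 further: 0% = DMSO-treated cells and 100% = wells with medium but no cells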
Conditions: Sufu-KO-LIGHT fibroblasts, at 5 µM, stronger effect = higher value

| Structure (SMILES) | inhibition |
| --- | --- |
| CC(C)(C)OC(=O)C[C@H]1C/C=C\C[C@@H](CC(=O)N[C@H](CO)Cc2ccccc2)C(=O)NC[C@@H](c2ccccc2)OC1=O | 4.33% (inactive) |
| Cc1cc(NC(=O)CN2CCCC(C)C2)n(-c2nc3ccccc3s2)n1 (centres undefined) | 20% (inactive) |
| CCOC(=O)c1[nH]c2ccccc2c1N=C(C)N(CC)CC | 4.83% (inactive) |
| O=C(NCCS(=O)(=O)NCc1ccc(Cl)cc1)c1ccccc1 | -12.9% (inactive) |
| COc1ccccc1N1CCN(C(=O)c2cc(=O)c3cc(C)ccc3o2)CC1 | 7.53% (inactive) |
| O=C(Nc1nc2ccc([N+](=O)[O-])cc2s1)c1ccc(S(=O)(=O)N2CCCc3ccccc32)cc1 | 77.6% (active) |
| CCOc1ccc(S(=O)(=O)NCc2ccc3c(c2)OCO3)cc1C | -7.28% (inactive) |
| O=C(NCCCN1CCCC1=O)C(=O)NCC1OCCN1S(=O)(=O)c1ccc(Br)cc1 (centres undefined) | 9.53% (inactive) |
| O=S(=O)(Cc1ccc(Cl)cc1Cl)c1ccc(Cl)cc1 | -10.2% (inactive) |
| Cc1nn(C(C)(C)C)c(OC(=O)CC(C)C)c1S(=O)(=O)c1ccccc1 | 12.6% (inactive) |
| O=C1/C(=C\Nc2ccccc2)CCN1c1ncccn1 | -39% (inactive) |
| COc1ccc(CCNC(=O)C(=O)NCC2CCCN2S(=O)(=O)c2cccs2)cc1OC (centres undefined) | 6.8% (inactive) |
| COc1ccc2nc(SCC(=O)Nc3c(C)cc(C)cc3C)[nH]c2c1 | 82.7% (active) |
| COc1ccc(Cc2nnc(SC)[nH]c2=O)cc1 | -8.83% (inactive) |
| COc1cc(/C=N/NC(=O)c2cc(-c3ccccc3C)nc3ccccc23)cc(OC)c1O | 3.09% (inactive) |
| Cc1cc(C(=O)CSc2nc(N)cc(=O)[nH]2)c(C)n1CCc1ccc(Cl)cc1 | 0.27% (inactive) |
| COc1ccc(-n2c(SCC(=O)Nc3ccc4c(c3)OCO4)nnc2C(C)N2CCCCC2)cc1 (centres undefined) | 7.4% (inactive) |
| O=C(Nc1ccccc1C(=O)NCC1CCCO1)c1ccccc1F (centres undefined) | -6.12% (inactive) |
| CC(C)OC(=O)c1ccc(NCc2cc(O)ccc2O)cc1Cl | -6.82% (inactive) |
| COc1ccc(OC)c(/C=N/NC(=O)c2ccc[n+](CC(=O)c3ccccc3)c2)c1 | 91.4% (active) |
| CC(=O)NCc1ccc(S(=O)(=O)NC2CCN(Cc3ccccc3)CC2)cc1 | -8.88% (inactive) |
| COc1ccccc1CN1CCN(C(c2ccccc2)c2ccccc2)CC1 | 25.4% (inactive) |
| CC1(C)CC(=O)NC=C(c2ccccc2)C1 | 1.28% (inactive) |
| CC(C)(C)c1cc(C(=O)NN)n(Cc2ccc(Cl)cc2Cl)n1 | -3.86% (inactive) |

| Structure (SMILES) | inhibition |
| --- | --- |
| CN1CCN(C(=O)/C(=C\c2ccc3c(c2)OCO3)NC(=O)c2cccs2)CC1 | -0.95% (inactive) |
| Cc1cc(C)c2nc(N3CCC(C(=O)NCCN4CCOCC4)CC3)sc2c1 | 42.9% (inactive) |
| Cc1cccc2nc(CSc3nc4[nH]ncc4c(=O)n3-c3cccc(Cl)c3)cc(=O)n12 | 67.7% (active) |
| COc1ccc(Cn2c(-c3ccc(Cl)cc3)c[n+]3ccccc23)cc1 | 66.8% (active) |
| CCOC(=O)c1c(C)[nH]c2c1-c1ccccc1C(=O)C2=O | 95.8% (active) |
| O=C(Nc1ccnn1C1CCN(Cc2cccc(OCCO)c2)CC1)C1CCCC1 | 10.8% (inactive) |
| COc1cccc2cc(C(=O)N(C)C)c(=O)oc12 | -0.51% (inactive) |
| c1ccc(Cc2cc[n+](Cc3ccccc3)cc2)cc1 | 20.7% (inactive) |
| Cc1cc(C(=O)NC2CC(C)(C)Cc3c2cnn3-c2ccccc2)n[nH]1 (centres undefined) | 7.64% (inactive) |
| O=C(O)CCCn1c(=O)c2cccn2c2ccc(F)cc21 | 4.96% (inactive) |
| Brc1ccc2nc(N3CCCC3)sc2c1 | -88.5% (inactive) |
| CCCCCCCCn1c2c(c(=N)c3c1CCC3)CCCC2 | 89.4% (active) |
| CC(=O)c1cc(NC(=O)c2ccccc2)c(=O)oc1/C=C/N(C)C | 8.24% (inactive) |
| CCOC(=O)c1cnc(-n2nc(C)cc2C)nc1NNc1cc(C)nc(-c2ccccc2)n1 | 80% (active) |
| CNc1ccc(SC#N)cc1 | 60.3% (active) |
| Cc1sc2nc(SCCO)n(-c3ccccc3)c(=O)c2c1C | 3.29% (inactive) |
| Cc1cc([N+](=O)[O-])ccc1NCc1cccc([N+](=O)[O-])c1 | 8.75% (inactive) |
| COc1ccc(NC(=O)CNC(=O)Cn2ccc3ccccc3c2=O)c(OC)c1 | -0.61% (inactive) |
| O=C(CN1C(=O)c2ccccc2S1(=O)=O)N1CCc2ccccc21 | 64.8% (active) |
| NC(=S)NN=C1CCCC(C(F)(F)F)C1 (centres undefined) | 4.43% (inactive) |
| c1ccc(-n2nnnc2NC2CCCCCC2)cc1 | 8.53% (inactive) |
| CCOc1ccc(/C=C(/C#N)c2nnc(N3CCOCC3)n2-c2ccccc2)cc1OC | 4.23% (inactive) |
| COc1ccc(C)cc1NC(=S)N1CCOCC1 | 1.61% (inactive) |
| CCC1CCCCN1C(=S)NC(=O)c1ccco1 (centres undefined) | 3.37% (inactive) |

| Structure (SMILES) | inhibition |
| --- | --- |
| CCOc1ccc2nc(N(CCCN(C)C)C(=O)c3ccc(C(=O)c4ccccc4)cc3)sc2c1 | 65.2% (active) |
| CCOC(=O)C1(CCOC)CCN(Cc2cc3ccccc3s2)CC1 | -4.84% (inactive) |
| CC(C)=NN1C(=O)c2ccccc2NC1(C)C | 0.06% (inactive) |
| O=C(CSCc1ccccc1)N1CCc2ccccc21 | -87.8% (inactive) |
| COCCCNC(=O)Cn1cc(C(=O)C2CC2)c2ccccc21 | 5.8% (inactive) |
| CO/N=C/c1cn(-c2ccc(Cl)cc2)nn1 | -5.6% (inactive) |
| CC(=O)OC(C)C[N+](C)(C)C (centres undefined) | 15.8% (inactive) |
| COc1cc(C2C3C(=O)N(c4ccccc4)C(=O)C3ON2c2ccccc2)ccc1O (centres undefined) | 1.38% (inactive) |
| NC(=O)CC(NC(=O)Cc1ccc(Br)cc1)c1ccc(NC2CC3CCC2C3)c([N+](=O)[O-])c1 (centres undefined) | 19% (inactive) |
| CCCCn1nc(C(=O)Nc2cccc(C(=O)NC3CC3)c2)c2ccccc2c1=O | -0.59% (inactive) |
| O=C(Cn1cnc2c(nnn2-c2ccccc2)c1=O)N1CCC(Cc2ccccc2)CC1 | -4.74% (inactive) |
| Cc1cc(C)n(-c2c(F)c(F)c(COC(=O)c3ccccc3)c(F)c2F)n1 | 6.99% (inactive) |
| CSc1ncccc1C(=O)Nc1ccc2c(c1)OCO2 | -2.99% (inactive) |
| Cc1nn(C)c(Cl)c1CN1CCC(n2nccc2NC(=O)C2CCCC2)CC1 | 61.7% (active) |
| COc1ccccc1-c1nnc(NC(=O)c2cccc(N3C(=O)CCC3=O)c2)o1 | -6.14% (inactive) |
| CC1CN(C(=O)c2ccccc2NS(=O)(=O)c2cccc([N+](=O)[O-])c2)CC(C)O1 (centres undefined) | -7.72% (inactive) |
| Cc1ccsc1C(=O)OCC(=O)Nc1cccc(F)c1 | -43.7% (inactive) |
| O=C(CCN1CCCO1)N1CCCC(N2CCN(c3cccc(C(F)(F)F)c3)CC2)C1 (centres undefined) | 8.15% (inactive) |
| COc1ccc(NC(=O)CCC(=O)Nc2cc(OC)c(NC(=O)c3ccco3)cc2OC)c(OC)c1 | 15.2% (inactive) |
| CC(C)c1ccc(Cc2nnc(NCCCO)[nH]c2=O)cc1 | -3.48% (inactive) |
| CCOC(=O)C1CN(S(=O)(=O)c2ccc(OC)cc2)c2cc(Cl)ccc2O1 (centres undefined) | 21.4% (inactive) |
| CC(C)Oc1ccc(CN2CCC(n3nccc3NC(=O)c3cccnc3)CC2)cc1 | 61.3% (active) |
| CC/C(O)=C1\C(=O)CC(C)(C)CC1=NCCc1nc2ccccc2[nH]1 | 25.2% (inactive) |
| CNCC(O)CN1CCN(c2ccccc2OC)CC1 (centres undefined) | 2.51% (inactive) |

| Structure (SMILES) | inhibition |
| --- | --- |
| CCNCCC(=O)N1c2ccccc2Sc2ccc(NC(=O)OCC)cc21 | 26.4% (inactive) |
| CN(C)c1ccc(CSc2ccccc2)cc1 | -50.9% (inactive) |
| COC(=O)c1cc(=O)n(-c2c(Cl)cc(C(F)(F)F)cc2Cl)[nH]1 | 5.78% (inactive) |
| CC(=O)c1c(C)[nH]c(C(=O)OCC(=O)Nc2sc3c(c2C#N)CCCC3)c1C | 69.3% (active) |
| Cc1ccc(S(=O)(=O)c2nc(-c3cccs3)oc2NCc2cccnc2)cc1 | 3.04% (inactive) |
| Cc1nnc(N/N=C/c2ccccn2)[nH]c1=O | 62.7% (active) |
| CCCN(CCC)C(=S)Nc1cc(C(=O)OC)ccc1C(=O)OC | 1.47% (inactive) |
| CCCn1c2ccccc2c2cnn(CC(=O)NCCCN3CCCCC3CC)c(=O)c21 (centres undefined) | 12.7% (inactive) |
| Cc1ccccc1NC(=O)NC1(C(=O)N2CCCC2)CCCCC1 | 44.2% (inactive) |
| COc1ccc(S(=O)(=O)NC(C)c2ccccc2)cc1C(=O)N1CCCCC1 (centres undefined) | 12.8% (inactive) |
| COCCN(C(=O)COC(=O)Cc1cccc(OC)c1)c1c(N)n(Cc2ccccc2)c(=O)[nH]c1=O | -12.3% (inactive) |
| Cc1ccc(NC(=O)C(C)Sc2nnc(C3CC3)n2C2CC2)cc1S(=O)(=O)N1CCOCC1 (centres undefined) | 4.31% (inactive) |
| CCOC(=O)CCNC(=O)N1CCCC(C(=O)c2ccccc2SC)C1 (centres undefined) | 4.81% (inactive) |
| Cc1ccc(S(=O)(=O)N(C)C)cc1NC(=O)C1Cc2ccccc2CN1C(=O)c1ccco1 (centres undefined) | -7.42% (inactive) |
| COCCn1c(CN(Cc2ccccc2)Cc2ccccc2)nc2c1c(=O)n(C)c(=O)n2C | 9.35% (inactive) |
| Cc1ccc(S(=O)(=O)NCCC(c2ccccc2)c2ccccc2)cc1C(=O)O | -19.2% (inactive) |
| O=C(C[C@H]1C/C=C\C[C@@H](NC(=O)OCC2c3ccccc3-c3ccccc32)C(=O)O[C@@H](c2ccccc2)CNC1=O)N[C@H](CO)Cc1ccccc1 | 60.2% (active) |
| CSc1ccccc1NC(=O)Cc1ccc(Br)cc1 | 1.53% (inactive) |
| Cc1cccc(C(=O)OCC(=O)Nc2sc3c(c2C#N)CCC3)c1 | -6.89% (inactive) |
| CCCc1nc(N)nc2c1C(=O)CC(C)(C)C2 | 77.6% (active) |
| CCOC(=O)c1cnc(Nc2nc3ccccc3o2)nc1CSC(=S)N1CCCCC1 | 57.2% (active) |
| O=C(CCNC(=O)c1ccc(Br)cc1)NCC(c1ccco1)N1CCCCC1 (centres undefined) | 2.12% (inactive) |
